Results published in PubChem BioAssay.

Molecular target: NADPH oxidase 5 (Homo sapiens) (UniProt Q96PH1)
Assay: NOX5-dependent H2O2 signal modulators, primary screen, NOX inhibitor project, cell-based, HEK293-NOX5, Amplex Red fluorescence (AID 1161)
Conditions: HEK293-NOX5, ionomycin, 45 min, higher = more signal

Chain of NADPH oxidase 5 (Homo sapiens) (Q96PH1 whole entry, looked up): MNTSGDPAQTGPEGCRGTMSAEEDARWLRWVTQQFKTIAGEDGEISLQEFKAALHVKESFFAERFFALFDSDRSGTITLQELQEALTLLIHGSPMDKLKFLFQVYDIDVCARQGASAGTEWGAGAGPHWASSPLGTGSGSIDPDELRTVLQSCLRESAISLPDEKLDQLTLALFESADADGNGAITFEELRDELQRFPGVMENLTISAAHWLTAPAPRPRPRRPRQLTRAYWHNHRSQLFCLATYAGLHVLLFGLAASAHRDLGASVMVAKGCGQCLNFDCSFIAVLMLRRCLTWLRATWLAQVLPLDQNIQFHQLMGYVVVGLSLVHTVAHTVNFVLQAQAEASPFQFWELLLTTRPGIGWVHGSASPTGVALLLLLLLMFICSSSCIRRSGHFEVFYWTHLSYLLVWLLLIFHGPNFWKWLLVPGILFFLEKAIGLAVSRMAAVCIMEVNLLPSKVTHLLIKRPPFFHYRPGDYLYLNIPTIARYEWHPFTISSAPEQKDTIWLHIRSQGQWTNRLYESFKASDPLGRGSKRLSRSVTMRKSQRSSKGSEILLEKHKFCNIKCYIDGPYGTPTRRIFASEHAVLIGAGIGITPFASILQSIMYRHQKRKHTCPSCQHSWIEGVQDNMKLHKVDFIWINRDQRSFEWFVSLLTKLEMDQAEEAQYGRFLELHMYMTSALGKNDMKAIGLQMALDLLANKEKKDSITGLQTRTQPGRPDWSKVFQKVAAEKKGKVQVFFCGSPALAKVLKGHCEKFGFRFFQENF

Question: How did the z-score turn out when `CCOC(=O)[C@H](CC(C)C)NC(=O)CCC1CC(OC(=O)NCc2cccc3ccccc23)CC2(CCCC(COC(=O)NCCC(C)C)O2)O1` (some centres not stated) was run?
Answer: Its z-score is 0.389.

Question: How did the z-score turn out when `CCOC(=O)[C@H](CC(C)C)NC(=O)CCC1CC(OC(=O)NCc2cccc3ccccc23)CC2(CCCC(COC(=O)NCC3CCCCC3)O2)O1` (some centres not stated) was run?
Answer: Its z-score is -2.79.

Question: How did the z-score turn out when `CCC=CCCC(OC(=O)c1ccc(Br)cc1)C1=CCCCC1=O` (configuration not stated) was run?
Answer: The z-score was -3.12.

Question: How did the z-score turn out when `Cc1cc2c(nc1C)CCCCN2CC(C)ON=C[C@@H](C)[C@H](OCc1ccccc1)C(C)C` (some centres not stated) was run?
Answer: Its z-score is -3.3.

Question: `CCOC(=O)[C@H](Cc1ccccc1)NC(=O)CCC1CC(OC(=O)NCc2cccc3ccccc23)CC2(CCCC(COC(=O)NCCC(C)C)O2)O1` (some centres not stated) was tested. Which z-score did it give?
Answer: Its z-score is 0.101.

Question: Which z-score does the source give for `Cc1ccc(S(=O)(=O)n2c3ccccc3c3nnc(C(=O)c4ccccc4)nc32)cc1` here?
Answer: The z-score was -0.341.

Question: For `COC(=O)NCC=Cc1nc(CCCO)co1`, which z-score is on record?
Answer: The z-score was 0.449.

Question: Which z-score does the source give for `Cc1ccc(S(=O)(=O)N[C@H]2COC(=O)CC=C[C@H](C)[C@@H](NS(=O)(=O)c3ccc(C)cc3)COC(=O)CC=C[C@@H]2C)cc1` here?
Answer: Its z-score is -1.01.

Question: `O=C1[C@H]2[C@H]3[C@H](O)[C@H](O)CC(=NOCc4ccccc4)[C@@H]3CC[C@H]2C(=O)N1C[C@@H]1CCCO1` was tested. Which z-score did it give?
Answer: The z-score was 0.102.

Question: With `CCCCC#C[C@@H]1C=C[C@H](OC(C)=O)[C@@H](COC(C)=O)O1` as the compound, how does the z-score read?
Answer: Its z-score is 2.02.

Question: Which z-score does the source give for `Cc1cc2c(nc1C)CCCN2CC(O)CN1CCCc2nc(C)c(C)cc21` here?
Answer: The z-score was -0.575.

Question: How did the z-score turn out when `C#CCCCON=C1C[C@@H](O)[C@@H](O)[C@@H]2[C@@H]3C(=O)N(CC)C(=O)[C@@H]3CC[C@@H]12` was run?
Answer: Its z-score is -0.64.

Question: Which z-score does the source give for `CCOC(=O)CCN1C(=O)[C@H]2[C@H]3[C@H](O)[C@H](O)CC(=NNC(=O)OCc4ccccc4)[C@@H]3CC[C@H]2C1=O` here?
Answer: The z-score was 0.181.

Question: Which z-score does the source give for `CC(C)(C)N1C(=O)[C@H]2[C@H]3[C@H](O)[C@H](O)CC(=NOCc4ccccc4)[C@H]3CC[C@H]2C1=O` here?
Answer: Its z-score is 0.765.

Question: How did the z-score turn out when `C[C@H]1COC(=O)[C@@H]2CCCN2C(=O)[C@@H](C)COC(=O)[C@H](Cc2ccccc2)NC1=O` was run?
Answer: The z-score was -0.272.

Question: Which z-score does the source give for `O=C1[C@H]2[C@H]3[C@H](O)[C@H](O)CC(=NO[C@@H]4O[C@H](CO)[C@@H](O)[C@H](O)[C@H]4O)[C@H]3CC[C@H]2C(=O)N1c1cccc(Oc2ccccc2)c1` here?
Answer: The z-score was -0.54.

Question: Which z-score does the source give for `CC(C)=CCCC(C)=CCON=C1C[C@@H](O)[C@@H](O)[C@@H]2[C@@H]3C(=O)N(Cc4ccccc4)C(=O)[C@@H]3CC[C@H]12` here?
Answer: Its z-score is -2.3.

Question: `CC(C)(C)N1C(=O)[C@H]2[C@H]3[C@H](O)[C@H](O)CC(=O)[C@H]3CC[C@H]2C1=O` was tested. Which z-score did it give?
Answer: The z-score was 0.0957.

Question: How did the z-score turn out when `COc1ccc(O[C@H]2C=C[C@@H](c3ccccc3)O[C@@H]2COC(=O)CCC(C)=NO[C@@H]2O[C@H](COC(C)=O)[C@@H](OC(C)=O)[C@H](OC(C)=O)[C@H]2OC(C)=O)cc1` was run?
Answer: The z-score was 0.222.

Question: `COc1ccc(COC(=O)NN=C2C[C@@H](O)[C@@H](O)[C@@H]3[C@@H]4C(=O)N(Cc5ccccc5)C(=O)[C@@H]4CC[C@H]23)cc1` was tested. Which z-score did it give?
Answer: The z-score was 0.729.

Question: For `COc1cc(O)c(C(=O)C=Cc2ccc3c(c2)OCO3)c(OC)c1`, which z-score is on record?
Answer: The z-score was -0.0252.

Question: With `C#CCCCON=C1C[C@@H](O)[C@@H](O)[C@@H]2[C@@H]3C(=O)N(C(C)(C)C)C(=O)[C@@H]3CC[C@H]12` as the compound, how does the z-score read?
Answer: Its z-score is 0.307.

Question: For `O=C(NN=C1C[C@@H](O)[C@@H](O)[C@@H]2[C@@H]3C(=O)N(C[C@@H]4CCCO4)C(=O)[C@@H]3CC[C@H]12)OCc1ccccc1`, which z-score is on record?
Answer: Its z-score is -0.165.

Question: For `COc1cccc([C@H]2Oc3ccc(OC)cc3C(=NO[C@@H](C)c3cn([C@H](CO)Cc4ccccc4)nn3)[C@@H]2O)c1`, which z-score is on record?
Answer: Its z-score is -0.327.

Question: How did the z-score turn out when `O=C1[C@H]2[C@H]3[C@H](O)[C@H](O)CC(=NOCc4ccccc4)[C@H]3CC[C@H]2C(=O)N1Cc1ccc2c(c1)OCO2` was run?
Answer: Its z-score is -2.61.

Question: `CC(C)CON=C1C[C@@H](O)[C@@H](O)[C@@H]2[C@@H]3C(=O)N(C4CCCCC4)C(=O)[C@@H]3CC[C@H]12` was tested. Which z-score did it give?
Answer: Its z-score is -0.246.

Question: With `CC(C)(C)N1C(=O)[C@H]2[C@H]3[C@H](O)[C@H](O)CC(=NO[C@@H]4O[C@H](CO)[C@@H](O)[C@H](O)[C@H]4O)[C@H]3CC[C@H]2C1=O` as the compound, how does the z-score read?
Answer: Its z-score is -3.69.

Question: `COC(=O)[C@H](C)NC(=O)CCC1CC(OC(=O)NCCc2ccc(F)cc2)CC2(CCCC(COC(=O)NCCC(C)C)O2)O1` (some centres not stated) was tested. Which z-score did it give?
Answer: The z-score was -0.385.

Question: How did the z-score turn out when `CC(=O)Nc1ccc([C@@H]2N[C@H](C(=O)O)CC[C@H]2C)cc1` was run?
Answer: Its z-score is 0.13.

Question: For `COc1ccc(O[C@H]2C=C[C@@H](c3ccccc3)O[C@@H]2CON=C(C)C)cc1`, which z-score is on record?
Answer: The z-score was -0.684.

Question: For `CO[C@H]1COC(=O)[C@@H](Cc2ccccc2)NC(=O)[C@@H](C)COC(=O)CCC[C@@H]1C`, which z-score is on record?
Answer: Its z-score is 0.789.

Question: `CCOC(=O)NN=C1C[C@@H](O)[C@@H](O)[C@@H]2[C@@H]3C(=O)N([C@@H](C)c4ccccc4)C(=O)[C@@H]3CC[C@H]12` was tested. Which z-score did it give?
Answer: The z-score was -0.657.

Question: For `CO[C@H]1COC(=O)CCC[C@@H](C)[C@H](OC)COC(=O)[C@@H]2CCCN2C(=O)CC=C[C@@H]1C`, which z-score is on record?
Answer: Its z-score is 0.282.

Question: How did the z-score turn out when `COc1cccc([C@H]2Oc3ccc(OC)cc3C(=NOC(C)CN3CCCCc4nc(C)c(C)cc43)[C@@H]2O)c1` (some centres not stated) was run?
Answer: Its z-score is -0.892.

Question: `O=C1[C@H]2[C@H]3[C@H](O)[C@H](O)CC(=NOC[C@@H](O)COCc4ccco4)[C@H]3CC[C@H]2C(=O)N1Cc1ccccc1` was tested. Which z-score did it give?
Answer: The z-score was 0.0182.

Question: For `COc1cccc([C@H]2Oc3ccc(OC)cc3C(=NOC[C@@H](O)[C@H]3O[C@@H]4OC(C)(C)O[C@@H]4[C@H]3O)[C@@H]2O)c1`, which z-score is on record?
Answer: Its z-score is -0.23.

Question: How did the z-score turn out when `Cn1c(=O)n2n(c1=O)[C@H]1[C@H](O)[C@@H]3O[C@@H]3C(=NOCc3ccccc3)[C@H]1CC2` was run?
Answer: Its z-score is 0.632.
